Results on 40 molecules are retold here after PubChem BioAssay (NCATS).

Several values for one entry are separate records, joined by “and”; a condition that tells them apart may be missing. Equal values may be shown once. Records with an inconclusive call do not appear. Activity calls are given as the source filed them. The call rests on the fitted dose curve; in most records, active means well fitted inhibition curve with a large enough effect; inconclusive means small, poorly fitted or top-dose-only effect; inactive means no such curve, though single readings can be large or run the other way.
Potency means the concentration at half of the fitted maximal effect.

A short description of the assay: BET inhibitor-based combinations targeting novel dependencies in MECOM-rearranged (r) AML: MV-4-11 cell line (AID 2202233). Further: nearly all actives have a fitted effect of over 45% in size. The following applies: MV-4-11 AML viability, CellTiter-Glo luminescence, 48 h; series mostly up to 46 µM. The source says:
Ecotropic viral insertion site 1 (EVI1) is located on chromosome 3q26.2 as part of the MECOM (MDS and EVI1 complex) locus. Under normal hematopoiesis, EVI1 is a regulator of hematopoietic stem cell maintenance and self-renewal and EVI1 levels decrease as the cells differentiate. In approximately 5-10% of de novo acute myeloid leukemia (AML) EVI1 is aberrantly expressed, including Chromosomal inv(3)(q21;q26.2) or t(3;3)(q21;q26.2) alterations (MECOM-r) that account for about 50% of AML with EVI1 overexpression 31. AMLs with high levels of EVI1 have a poor prognosis and an overall survival time averaging between 10-14 months. EVI1 overexpression confers resistance in leukemia cells, highlighting the need to develop new targeted therapies for EVI1 overexpressing AMLs. Here, we performed an unbiased chemical drug screening by evaluating the single agent activity of a collection of 2,480 oncology-focused, approved and investigational drugs (NCATS Mechanism Interrogation Plates, MIPE v5.0) against a panel of seven AML cell lines. These included four MECOM-r cell-lines (AML-191, AML-194, UCSD-AML1 and HNT-34) and three non-MECOM-r AMLs (MV4-11, OCI-AML3 and SET-2). Exploiting the mechanistic redundancy built in the library, we identified target-level sensitivities in MECOM-r AML cells and relative activity as compared to other AML subtypes.
A collection of 2480 mechanistically annotated dugs (MIPE v5.0) was used to screen four 3q26.2 rearranged AML cell lines and three non-3q26.2 rearranged AML cell lines. This library purposely exploits redundancy by including multiple inhibitors of key onco-targets, while simultaneously encompassing mechanistic diversity, targeting more than 800 distinct mechanisms of action. Briefly, cells were seeded in 5 uL of growth media using a Multidrop Combi dispenser into 1536 well white polystyrene tissue culture treated plates (Corning) at a density of 500cells/well. For each cell-line, for each of the 2480 drugs in MIPE v5.0 library, an 11-point dose curve was generated via a 1536 pin-tool. Plates were incubated for 48 hr at standard incubator conditions, covered by a stainless steel gasketed lid to prevent evaporation. Cell viability was determined by luminescence based, Cell Titer Glo assay (Promega). In detail, 3 uL of Cell Titer Glo were added to each well and plates were incubated at room temperature for 15 min with a stainless-steel lid in place. Luminescence readings were taken using a Viewlux (PerkinElmer) with a 2 s exposure time per plate. Compound dose-response curves were normalized to DMSO and empty well controls on each plate. Quantitative drug activity data from dose-response curves was determined utilizing area Under the Curve (AUC) and Z-transformed AUC (Z-AUC, a mean-centering transformation applied to each individual cell-line screened).
For orientation: ATP-based viability assays read luminescence as a measure of living cells.
In the case of `NS(=O)(=O)NCCNc1nonc1C(=Nc1ccc(F)c(Br)c1)NO`, the Potency result was “inactive”.

Take `O=C(Nc1ccc(OC(F)(F)F)cc1)c1sccc1NCc1ccnc2ccccc12`: the Potency is 6.61 µM (active).

Turning to `O=C([C@@H](Cc1cccc(C(F)(F)F)c1)NS(=O)(=O)c1cc(F)c2c(c1)CCNC2)N1CCCC1`, the Potency was 20.9 µM (active). As for `O=[N+]([O-])c1ccc(-c2nc(-c3ccc(F)cc3)c(-c3ccncc3)[nH]2)cc1`, the Potency is 16.6 µM (active). Under `CCOC(=O)[C@H](CCc1ccccc1)N[C@@H](C)C(=O)N1[C@H](C(=O)O)C[C@@H]2CCC[C@@H]21` stands “inactive”; under `Cc1cn2cc(C(=O)N(C)CCO)cc(N[C@@H]3CCOc4cccc(C)c43)c2n1`, “inactive”. In the case of `COc1ccc(-c2nc3ccc(C4=NNC(=O)CC4C)cc3[nH]2)cc1` (stereo not given), the Potency was 11.8 µM (active). Under `COc1cccc2c1C(=O)c1c(O)c3c(c(O)c1C2=O)C[C@@](O)(C(=O)CO)C[C@@H]3O[C@H]1C[C@H](N)[C@H](OC2CCCCO2)[C@H](C)O1` (stereo not given in full) stands 18.6 nM (active) and 74.2 nM (active); under `COc1cc2ncnc(Nc3cccc(Cl)c3)c2cc1OC`, 8.33 µM (active). The result for `Cc1ccc(C(=O)Nc2cccc(C(F)(F)F)c2)cc1Nc1nc(-c2cccnc2)nc2c1cnn2C` reads 16.6 µM (active); that for `Cn1cnc(=N)c2[nH]cnc21`, “inactive”. Under `O=C1NC(O)CCN1[C@@H]1O[C@H](CO)[C@H](O)[C@H]1O` (stereo not given in full) stands “inactive”; under `Cc1[nH]nc(C(F)(F)F)c1Cc1sc2c(c1C(=O)N1C[C@](C)(O)CO1)c(=O)n(C)c(=O)n2C(C)C`, “inactive”. For `Cc1ccc(-c2ccc3c(ccc4sc5c(c43)NC[C@@H](C)NC5=O)n2)cn1`, the Potency is 20.9 µM (active). Under `Nc1ccccc1NC(=O)c1ccc(CNC(=O)OCc2cccnc2)cc1` stands 1.48 µM (active); under `Cc1cc(Nc2nc(N[C@@H](C)c3ccc(F)cc3)c(C#N)cc2F)n[nH]1`, 0.662 µM (active); under `Cc1c(C(=O)Nc2ccc(N3C[C@@H](C)O[C@@H](C)C3)nc2)cccc1-c1ccc(OC(F)(F)F)cc1`, 5.25 µM (active). The result for `Cc1nc(-c2ccc(OCC(C)C)c(C#N)c2)sc1C(=O)O` reads “inactive”; that for `Cc1cc(-c2ncc(CC(=O)Nc3ccc(-c4cnccn4)cn3)cc2C)ccn1`, 8.33 µM (active); that for `Cn1c2ccccc2c2c3c(c4c5ccccc5n(CCC#N)c4c21)CNC3=O`, 0.417 µM (active). The result for `S=c1nc[nH]c2nc[nH]c12` reads 0.417 µM (active); that for `CCOCc1nc2c(N)nc3ccccc3c2n1CC(C)(C)O`, “inactive”; that for `CNc1nc(C)nc(N[C@H]2CCC[C@@H](C(=O)NCc3ccc(C#N)cc3C(F)(F)F)C2)n1`, 16.6 µM (active). Regarding `O=c1[nH]nc(Sc2ncc([N+](=O)[O-])s2)n1-c1ccc2c(c1)OCCO2`, the Potency is 1.86 µM (active). As for `CC[C@H](NC(C)C)[C@H](O)c1ccc(O)c2[nH]c(=O)ccc12`, the Potency entry was “inactive”.

As for `C[C@](Cc1c[nH]c2ccccc12)(NC(=O)OC1C2CC3CC(C2)CC1C3)C(=O)NC[C@H](NC(=O)CCC(=O)O)c1ccccc1` (stereo not given in full), the Potency entry is “inactive”. The result for `COc1cc([C@@H]2c3cc4c(cc3[C@H](O)[C@H]3COC(=O)[C@@H]23)OCO4)cc(OC)c1OC` reads 0.833 µM (active); that for `O=C1C[C@@H](c2ccc(O)cc2)Oc2cc(O)cc(O)c21`, “inactive”; that for `Cc1cc2cc3c(C)cc(=O)oc3c(C)c2o1`, “inactive”.

Turning to `CC(C)(C)COc1ccc(-n2cc(C(=O)O)cn2)cc1C#N`, the Potency entry is “inactive”.

With `CCN1CCN(CC(=O)Nc2ccc(-c3cccc4c(=O)cc(N5CCOCC5)oc34)c3sc4ccccc4c23)CC1`, the Potency was 1.44 µM (active). On to `CCS(=O)(=O)N1CCN(c2ccc(Nc3ncc(C(N)=O)c(NC4CC4)n3)cc2)CC1`, for which the Potency was 0.417 µM (active).

On to `Cc1cccc(Oc2cnc(=O)[nH]c2)c1`, for which the Potency result was “inactive”. The result for `Oc1c(Cl)cc(Cl)c2cccnc12` reads 11.8 µM (active). In the case of `O=C(NCc1cccc(O)c1)Nc1nc(-c2ccncc2)cs1`, the Potency was 9.34 µM (active). As to `Nc1ccn([C@@H]2O[C@H](CO)[C@@H](O)C2(F)F)c(=O)n1`, the Potency is 0.0059 µM (active). The result for `O=C(C1CCCCC1)N1CC(=O)N2CCc3ccccc3C2C1` (stereo not given) reads “inactive”; that for `O=C(O)Cn1nnc(-c2cc(N3CCC(Oc4cc(F)ccc4Br)CC3)no2)n1`, “inactive”. The result for `Cc1ccc(C(C)(O)c2nc3ccccc3s2)c(C)c1` (stereo not given) reads 18.6 µM (active); that for `CC(=O)c1cnc2ccc(-c3cc(Cl)c(O)c(Cl)c3)nc2c1NC1CCC(CN(C)C)CC1` (stereo not given), 0.0171 µM (active).
